Experimental data taken from PubChem BioAssay.

experiment: inhibition of PAO1 biofilm formation – strain PAO1, LB-PBS medium, absorbance 600 nm, primary screen (AID 1176); further: test concentration not given here; settings: P. aeruginosa PAO1 growth/biofilm, A600, 12 h; higher = more signal; call rule not given here

z-score, inactive:
Cc1ccc(C2CC=C(C(=O)O)CN2S(=O)(=O)c2ccc(C)cc2)cc1 (centres undefined) 0.396
O=C1O[C@@H](c2ccccc2)[C@@H](c2ccccc2)N2[C@@H](c3ccc(OCCO)cc3)[C@]3(C(=O)Nc4ccccc43)[C@@H](C(=O)N3CCN(c4ncccn4)CC3)[C@H]12 1.47
COCCOC(=O)N1C(=O)[C@@]2(c3cc(C#CCNC(N)=O)ccc31)[C@H](c1ccccc1OCCO)N1[C@H](c3ccccc3)[C@H](c3ccccc3)OC(=O)[C@H]1[C@@H]2C(=O)N1CCN(c2ncccn2)CC1 2.49
COCCOC(=O)N1C(=O)[C@@]2(c3cc(C#Cc4ccc(OC)cc4)ccc31)[C@H](C(=O)N1CCN(c3ncccn3)CC1)[C@H]1C(=O)O[C@H](c3ccccc3)[C@H](c3ccccc3)N1[C@@H]2c1ccc(OCCO)cc1 3.21
CN(C)CCCNC(=O)[C@@H]1c2ccccc2C(=O)N(Cc2cc(F)cc(C(F)(F)F)c2)[C@H]1c1ccc(CO)cc1 0.348
CCCNC(=O)[C@@H]1c2ccccc2C(=O)N(c2ccc(C)cn2)[C@H]1c1ccc(CO)cc1 0.388
CN1C(=O)C2C=CC(C(O)c3ccc(I)cc3)N(NC(=O)OC(C)(C)C)C2C1=O (centres undefined) 0.53
COC(=O)c1c(CC[C@@H](CO)NC(=O)N[C@H](Cc2ccccc2)Cn2cc(-c3ccccc3N)nn2)oc(C(C)=O)c1C(=O)OC -0.109
CCCC=C(CCC)[C@@H](NC(=O)c1ccc(-c2ccccc2)cc1)c1ccc(C(=O)OC)cc1 -0.126
